Our source for the growth values is PubChem BioAssay (NCI).

About 83,000 compounds went through this panel and 20% of them were active in at least one assay; those are over-represented in the sample as a whole.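 Assay: single dose, 48 h. Readout: percent growth (0 = no net growth; negative = cell death). Active: <10.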 A number with no mark means an inactive call. Calls of active or inactive are those of the source.

The test system of this assay is BT-549 breast. As to the kind of experiment: NCI-60 one-dose screen, 48 h (100 = growth as untreated, 0 = no growth, -100 = all killed). Particulars: 10 µM. As for the experimental part:
Growth inhibition of the BT-549 human tumor cell line is measured as a screen for anti-cancer activity. Cells are grown in 96 well plates and exposed to the test compound for 48 hours. Compounds are tested at a single concentration, which is 10^-5 M for most compounds. The reported endpoint is percent growth (GI% or GIPRCNT), where numbers from 0 - 100% represent growth inhibition, and numbers from -100% - 0 represent cell death. For example, a value of 40 represents 60% growth inhibition. A value of 0 means no net growth occurred over the course of the experiment. A value of -40 indicates 40% of cells at the beginning of the experiment died by the end of the experiment. A value of -100 means all cells are dead at the end of the experiment.
NCI-60 Human Tumor Cell Lines Screen was performed using the standard one-dose NCI protocol, which is described in more detail at https://dtp.cancer.gov/discovery_development/nci-60/default.htm.
Compounds with GIPRCNT values below 10 were considered active. Activity score was based on GIPRCNT using the following formula: […]
Score is 0 for GIPRCNT values of 100 or above, 50 for GIPRCNT values of 0, and 100 for GIPRCNT values of -100.
`CO[C@@H]1[C@H](OC(=O)NC(=O)CCl)CC[C@]2(CO2)[C@H]1[C@@]1(C)O[C@@H]1CC=C(C)C`: the growth is 61.2%.

As to `CC(C)(C)[Si](C)(C)OC1[C@@H](O[Si](C)(C)C(C)(C)C)[C@@H](CNC(=O)NC(=O)CF)O[C@H]1n1cnc2c(NC(=O)Nc3ccccc3)ncnc21` (stereo not given in full), the growth is 68.9%.

With `CC(=O)O[C@H]1CC[C@H]2[C@@H]3CC[C@H]4CC=C(C)C[C@]4(C)[C@H]3CC[C@]12C`, the growth is 107%.

Take `O=C1NC(=O)C(=Cc2cn(Cc3ccccc3)c3ccccc23)C(=O)N1`: the growth was 77.6%.

For `Nc1nc(N)c(-c2ccc(Cl)c(Cl)c2)c(/C=C/c2ccc(S(=O)(=O)F)cc2)n1`, the growth is 94.6%.

As to `[N-]=[N+]=NC(C(=O)O)c1ccccc1` (stereo not given), the growth is 114%.

In the case of `CC1(C)N=C(N)N=C(N)N1c1ccc(OCCCCNC(=O)c2ccc(S(=O)(=O)F)cc2)c(Cl)c1`, the growth is 79.5%.

With `CCC[CH2][Sn]([CH2]CCC)([CH2]CCC)[O]C(=O)c1ccc(Cl)cc1Cl`, the growth is -96% (active).

Turning to `CO[C@@H](c1ccccc1Cl)[C@H](C)OC(N)=O`, the growth is 97.2%.

For the compound `CC1([N+](=O)[O-])COP(=O)(Nc2ccc(F)cc2)OC1` (stereo not given), the growth was 96.8%.

For the compound `O=C(CCF)c1ccc(O)cc1`, the growth was 110%.

As to `CC(C)(C)N(Cc1ccccc1)N=O`, the growth is 102%.

As to `CC(=O)Nc1ccc(C=C2C(=O)NC(=O)NC2=O)cc1`, the growth is 112%.

`Fc1ccc(C2=NN(c3ccccc3)C(c3sc(N(CCCl)CCCl)nc3Cl)C2)cc1` (stereo not given): the growth is 99.5%.

Regarding `CCC1CN1P(=O)(OCCOC)N1CC1CC` (stereo not given), the growth is 106%.

Take `CC(=O)O[C@H]1CCC2C3CCC4=C/C(=N/O)CCC4(C)C3CCC21C` (stereo not given in full): the growth was 84.9%.

On to `Nc1ccc(N)c2c1Oc1ccccc1O2`, for which the growth was 97.9%.

`Cc1cc(C)nc(C)c1.[Cl][Hg][Cl]`: the growth is 100%.

For the compound `OC1CCCCC1N1CCC(c2ccccc2)CC1` (stereo not given), the growth is 97.6%.

`CCC1([N+](=O)[O-])COP(=O)(NCc2cccnc2)OC1` (stereo not given): the growth was 114%.

Take `C[C@]12CC[C@H](OC3OC(O)C(O)C(O)C3O)C=C1CCC1C2CC[C@]2(C)[C@@H](c3ccc(=O)oc3)CC[C@]12O` (stereo not given in full): the growth was -92.3% (active).

On to `CNC(C)Cc1ccccc1` (stereo not given) (tested in a mixture with another compound), for which the growth is 109%.

For `CCCCCN(CCCCC)CC(O)c1ccc(C)c(Cl)c1` (stereo not given), the growth was 107%.

As for `CC1(C)N=C(N)N=C(N)N1c1ccc(CNC(=O)Nc2ccc(S(=O)(=O)F)c(Cl)c2)c(Cl)c1`, the growth is 48.6%.

As to `CCOC(=O)/C(C#N)=C/c1ccc(N(CCCl)CCCl)cc1`, the growth is 95.3%.

For `CCC(C)/C=C(C)/C=C/C(=O)c1c(O)c(-c2ccc(O)cc2)c[nH]c1=O` (stereo not given), the growth is 38.3%.

In the case of `CC(=O)Nc1ccc(Cc2ccc(NC(C)=O)cc2)cc1`, the growth is 117%.

For the compound `CC1(C)N=C(N)N=C(N)N1c1ccc(OCCCCNC(=O)Nc2cccc(S(=O)(=O)F)c2)c(Cl)c1`, the growth is 66.4%.

`CC1(C)N=C(N)N=C(N)N1c1ccc(CCCCc2ccc(S(=O)(=O)F)cc2)c(Cl)c1`: the growth was 46.2%.

With `C[C@]12CCC(=O)CC1CC[C@@H]1C2CC[C@@]2(C)C1CC[C@@H]2OC(=O)CC[Se][Se]CCC(=O)O[C@H]1CCC2[C@@H]3CCC4CC(=O)CC[C@]4(C)C3CC[C@@]21C` (stereo not given in full), the growth was 96.8%.

Consider `COc1cc(C2=NN(c3ccccc3)C(c3sc(N(CCCl)CCCl)nc3Cl)C2)cc(OC)c1OC` (stereo not given), for which the growth is 95.4%.

Turning to `CC(=O)N1N=C(c2ccccc2)CC1c1sc(N(CCCl)CCCl)nc1Cl` (stereo not given), the growth was 92.8%.

Regarding `CCC(CO)NC1CCCCC1` (stereo not given), the growth was 108%.

On to `O=C(CCl)NCNC(=O)CCl`, for which the growth is 86.7%.

As for `CC[C@H](C)[C@H](NC(=O)Nc1ccccc1)C(=O)N(C)[C@H](C[C@@H](OC(C)=O)c1nc(C(=O)N[C@@H](Cc2ccccc2)C[C@H](C)C(=O)OC)cs1)C(C)C`, the growth is 2.56% (active).

With `Nc1c(Br)cc([N+](=O)[O-])cc1[N+](=O)[O-]`, the growth is 110%.

As to `ClCCN(CCCl)c1nc(Cl)c(C2CC(c3ccc(Cl)cc3)=NN2c2cc(Cl)cc(Cl)c2)s1` (stereo not given), the growth is 103%.

As for `C1CNC2CCCC2C1` (stereo not given), the growth is 102%.

Regarding `C[CH2][Pb]([CH2]C)([CH2]C)[O]C(=O)c1ccc(N)cc1`, the growth is 56.9%.

Take `Cc1cc(CCl)c(C)cc1CCl`: the growth is 68.8%.
